Bioassay records deposited in PubChem by several laboratories.
Sampled rows, rich in hits. Any-hit rate of the full collection: about 2.2%.
LGR2 antag = Drosophila LGR2 receptor signaling inhibition | HEK293 LGR2, CRE-luciferase, bursicon-stimulated, 4 h | inhibition, % at 9.99 µM | 0.35% of 380,000 active | AID 720647;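 active means drop in luminescence signal, shown as inhibition above about 50% in the replicate tests, limit read from the data, passing the limit was not always enough; inconclusive means probably only some replicates passing the limit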;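 further: agonist challenge used bursicon conditioned medium at about half maximal strength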
TROY NFkB inh = blocks TROY-dependent signaling in reporter cells. AID 1347056. Q293 LMP1-TROYcd NF-kB luciferase reporter, 4 h. 0.98% of 360,000 active. inhibition, % at 10 µM;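 active means compounds whose plate-normalised and pattern-corrected inhibition of the luciferase reporter signal at the single screening dose is 50% or more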
TWEAK-Fn14 inh = inhibitors of TWEAK-Fn14 interaction signaling | TWEAK-stimulated Fn14 reporter cells, luciferase luminescence, 8 h | inhibition, % at 10 µM | 2% of 360,000 active | AID 1159606; in the data active means inhibition above about 50%
HSP90 refold inh = HSP90 refolding inhibition in rabbit reticulocyte lysate. 0.91% of 290,000 active. luciferase refolding luminescence, 3 h. AID 1789. inhibition, % at 5.6 µM;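 active means inhibition above the screen-wide mean plus 3 SD, computed separately per campaign, cut at about 16% in these data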;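 further: inhibitors lower the luminescence because luciferase stays unfolded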
A number is an active result; n = inactive; u = inconclusive; x = not tested or not shown.

SMILES | LGR2 antag | TROY NFkB inh | TWEAK-Fn14 inh | HSP90 refold inh
C[C@@H]1CN([C@H](C)CO)S(=O)(=O)c2ccc(-c3cccnc3)cc2O[C@H]1CN(C)Cc1cncnc1 | n | x | x | x
COc1ccc(-c2ccc3c(c2)[C@@H]2[C@@H](CCN2C(=O)Nc2ccc(F)cc2)[C@H](CO)N3C)cc1 | n | x | x | x
Cc1ccccc1-c1ccc([C@@H]2[C@H]3CN(S(C)(=O)=O)CCCCN3[C@H]2CO)cc1 | n | x | x | x
COc1ccc(S(=O)(=O)N(C)C[C@@H]2OCCCC[C@@H](C)Oc3ccc(NC(=O)Nc4c(C)noc4C)cc3C(=O)N([C@H](C)CO)C[C@H]2C)cc1 | n | x | x | x
Cc1ccc(NS(=O)(=O)c2cc(NC(=O)c3ccc4c(c3)NC(=O)CS4)ccc2Cl)c(C)c1 | n | n | 66 | n
Cc1ccc(C(=O)n2c(=S)nc3ccccn32)cc1 | x | x | x | n
CCOC(=O)c1c(NC(=O)/C=C/C(=O)O)sc(C)c1-c1ccc(C(C)(C)C)cc1 | n | 89.8 | 98.3 | n
COc1cccc(-c2cc(C(=O)Nc3cccnc3)no2)c1 | x | n | 69 | n
Cc1c(C(=O)NCc2ccc(Cl)c(Cl)c2)sc(=O)n1Cc1ccc(S(C)(=O)=O)cc1 | n | n | 53 | x
c1ccc(-n2ncc3c(NCCCN4CCOCC4)ncnc32)cc1 | x | n | n | n
O=C(NCC1CCCO1)c1cc2c([nH]c3ccccc32)c(-c2cccc(Cl)c2)n1 (stereo not given) | x | n | 56 | n
Cc1cccc(C(=O)NC(=S)Nc2ccc(S(=O)(=O)N3CCCCC3)cc2)c1 | x | n | 51.1 | n
CC(C)c1ccc(COc2ccc(C(=O)N3CCOCC3)cc2)cc1 | n | n | n | n
COc1ccc(-n2nc(C(=O)N3CCCCC3)c(C)c(C#N)c2=O)cc1 | n | n | n | n
CCCC#Cc1ccc2c(c1)[C@H]1[C@H](CCN1S(=O)(=O)c1ccc(F)cc1)[C@H](CO)N2C | n | x | x | x
COc1ccc(/C=N/NC(=S)Nc2ccccc2)cc1 | n | n | n | n
CCOC(=O)C(NCc1ccco1)(NC(=O)c1ccccc1)C(F)(F)F (stereo not given) | x | n | 87.3 | n
CC(OC(=O)C1CCCCC1)c1nc2ccccc2[nH]1 (stereo not given) | n | n | 59 | n
Oc1ccccc1C=NNc1nc2ccccc2s1 | n | n | 57.2 | x
C[C@@H]1CN([C@@H](C)CO)C(=O)c2cc(NC(=O)NC3CCCCC3)ccc2O[C@@H]1CN(C)C(=O)Nc1ccc2c(c1)OCO2 | n | x | x | x
CC1CN(C(=O)COC(=O)c2ccc(O)cc2)CC(C)O1 (stereo not given) | n | n | n | n
CN(C)c1ccc(C2Nc3ccccc3C(=O)N2CCCN2CCOCC2)cc1 (stereo not given) | n | n | 55.9 | n
C/C(N)=C(/C#N)C(=O)CSc1nnc(-c2ccccc2Br)o1 | n | n | 73.5 | n
CC(=O)N1CCCc2cc(S(=O)(=O)N3CCCC(C(=O)N4CCN(c5cc(C)ccc5C)CC4)C3)ccc21 (stereo not given) | n | n | 54.0 | n
C#CCOCCOCCOCCNc1nc(N2CCN(C(=O)CCCCCCCCCCNC(=O)[C@H](CCCCN)n3cc(C[C@@H](C)CC)nn3)CC2)nc(N2CCN(C(=O)CCCCCCCCCCNC(=O)[C@H](CCCN=C(N)N)n3cc(C[C@@H](C)CC)nn3)CC2)n1 | x | n | 60 | x
SMILES | LGR2 antag | TROY NFkB inh | TWEAK-Fn14 inh | HSP90 refold inh
COc1ccc(CNC(=O)c2sc(=O)n(Cc3ccc(-c4ccccc4)cc3)c2C)cc1OC | n | n | 61 | x
CCN(C(=O)c1ccc(C(C)(C)C)cc1)c1nnc(Cn2nnc3ccccc32)s1 | x | n | 73 | n
Cc1ccccc1N=Nc1c(C)[nH]n(C(N)=S)c1=O | n | n | n | n
CC(=O)N(C)c1ccc(C=C2C=Cc3ccccc32)cc1 | n | 71.1 | 79.1 | x
Cc1cc2nc(-c3ccc(SCC(=O)Nc4ccc(S(=O)(=O)N5CCCC5)cc4)nc3)[nH]c2cc1C | n | n | n | n
COc1cc(C=CC(=O)c2cc(OC)c(OC)c(OC)c2)cc(OC)c1OC | 56.7 | n | 64.5 | x
O=C(Nc1cc(Sc2nc3ccccc3s2)cc([N+](=O)[O-])c1)c1ccccc1 | n | n | 63.4 | n
CCOC(=O)c1sc(NC(=O)c2ccc(S(=O)(=O)N3CCOCC3)cc2)nc1-c1ccccc1 | n | n | 64.8 | n
CN(C)CC(=O)Nc1ccc2c(c1)[C@@H]1C[C@@H](CC(=O)NCc3ccncc3)O[C@@H](CO)[C@@H]1O2 | n | x | x | x
CC(=O)Nc1ccc(Nc2nc(-c3sc(C)nc3C)cs2)cc1 | n | n | n | n
Cc1ccc(CSc2nc3ncccc3[nH]2)cc1 | x | n | n | n
COc1ccc(C(=O)OCC(=O)NCc2ccco2)cc1OC | x | n | n | n
Oc1ccc(C=NNc2nc3ccccc3s2)c(O)c1 | u | n | 59.8 | x
C[C@@H]1CCCCO[C@H](CN(C)CC2CCCCC2)[C@H](C)CN([C@@H](C)CO)C(=O)c2cc(NC(=O)c3ccncc3)ccc2O1 | n | x | x | x
COc1cccc(CN(C)C(=O)CNC(=O)c2ccc(-c3ccccc3)cc2)c1OC | n | n | 51 | n
C[C@@H]1CCCCO[C@H](CN(C)Cc2ccc(C(=O)O)cc2)[C@H](C)CN([C@H](C)CO)C(=O)c2cc(NC(=O)C3CCCCC3)ccc2O1 | n | x | x | x
CCC(=O)Nc1ccc2c(c1)C(=O)N(C)C[C@@H](OC)[C@H](C)CN(C(=O)COC)[C@@H](C)CO2 | n | x | x | x
COC(=O)C1CCN(C(=O)CSc2ccccc2)CC1 | n | n | n | n
Cc1cccc(N2CCN(C(=O)C3CCN(S(=O)(=O)c4cccc5nsnc45)CC3)CC2C)c1 (stereo not given) | x | n | 56.2 | n
CCCNC(=O)C[C@H]1CC[C@@H]2[C@H](COc3ccc(NS(=O)(=O)c4ccccc4C)cc3C(=O)N2C)O1 | n | x | x | x
Cc1nc(C)c(-c2csc(Nc3ccccn3)n2)s1 | n | n | 55.0 | n
CN1C(=O)N(C)c2cccc3cccc1c23 | n | n | n | n
N#C[C@@H]1[C@@H](c2ccc(C#CC3CCCCC3)cc2)[C@H](CO)N1C(=O)c1cccc(F)c1 | n | x | x | x
O=c1c(Cl)c(Cl)cnn1Cc1nnc(-c2ccccc2Br)o1 | 103.4 | 64.4 | 92.0 | n
Cc1ccc(-n2nc(C(=O)NN)c(C)c(C#N)c2=O)cc1Cl | n | n | 71 | n
SMILES | LGR2 antag | TROY NFkB inh | TWEAK-Fn14 inh | HSP90 refold inh
O=C(NCc1ccncc1)c1cccc(S(=O)(=O)NCc2ccccc2)c1 | n | n | n | n
CS(=O)(=O)n1nc(-c2ccc(Cl)cc2)nc1N | n | n | n | n
O=C(/C=C\c1cccs1)c1c(O)ccc2ccc(=O)oc12 | n | n | 50.9 | n
O=C(Nc1ccc(OCC(F)(F)C(F)F)c(C(F)(F)F)c1)c1ccc(Cl)cc1 | x | 52.0 | 76.9 | n
Cc1cc(C(F)(F)Cl)n2ncc(-c3ccccn3)c2n1 | n | n | n | n
N=c1c[n+](N2CCOCC2)[n-]o1 | n | n | 72.4 | n
Fc1ccc(N/N=C/c2ccc(N3CCOCC3)cc2)c(F)c1 | n | 69.7 | n | n
CC(C)c1ccc(N=Cc2c(O)c3ccccc3oc2=O)cc1 | n | 69 | 82 | n
CC(=O)Nc1ccc(S(=O)(=O)NCCC(=O)OCc2nnc(-c3ccccc3)o2)cc1 | n | n | n | x
O=C(Nc1ccc(Cl)cc1)Nc1csc([N+](=O)[O-])c1 | n | n | 66.8 | n
COC1=C(OC)C(=O)C(Sc2ccc3ccccc3c2)=CC1=O | n | n | 58 | x
COc1ccc(C(=O)Nc2nnc(Cc3ccc(OC)c(OC)c3)s2)c(OC)c1 | n | n | 82.3 | n
